In PubChem BioAssay AID602 (SRMLSC, 2007):
In all, about 85,000 compounds went through this assay and about 35 (0.04%) were called active.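 How the source made its calls: active means viability drop by adding the cancer drug above about 55%, with treated viability meeting a 40% cutoff (limit read from the data); inactive means the rest, inconclusive results apart.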 The sample as a whole holds a higher share of actives than the screen did.

Assay: MRP1 drug-resistance reversers in H69AR cells – cell-based, doxorubicin co-treatment, primary screen (AID 602);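 on differential viability (reversal): larger differential means the compound sensitizes cells more to doxorubicin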
Conditions: CellTiter-Glo, 72 h, at 10 µM; for differential viability (reversal): stronger effect = higher value
[1] = H69AR cells + 2 uM doxorubicin, measured here: viability with 2 uM doxorubicin, stronger effect = lower value
[2] = H69AR cells, measured here: cytotoxicity without doxorubicin

SMILES	differential viability (reversal) (H69AR cells + 2 uM doxorubicin)	viability [1] [%]	viability [2] [%]
CC(=O)NC(=O)NC(C)Cc1ccccc1 (stereo not given)	-9.72% (inactive)	96.7	87
CCN(N=Nc1nonc1OC)c1nonc1OC	9.43% (inactive)	86.2	95.7
CSC1=NP(=S)(SC)N(C)c2nc3n(c21)CCC3 (stereo not given)	57.9% (active)	27.2	85.1
CCOc1ccc(CN(CCCl)CCCl)cc1C(=O)OC	-29% (inactive)	83.1	54.1
Cn1c(O)c(C=NCCN2CCNCC2)c(=O)n(C)c1=O	8.13% (inactive)	85.1	93.2
